# According to PubChem BioAssay (EPA / NIEHS):
# Calls of active or inactive are those of the source. The calls were made as follows: active = hit-call score of the fitted dose curve at least 0.9, where 1 is the maximum; inactive = score below 0.9.
# Key:
# Conditions in all cases: mRNA level, 48 h; actives raise or lower the signal
# [1] = read-out: 3-Hydroxy-3-Methylglutaryl-CoA Synthase 2 (HMGCS2), HMGCS2 (gene 3158); assay: LTEA_HepaRG_HMGCS2: Life Technologies and Expression Analysis (LTEA) Assay for 3-Hydroxy-3-Methylglutaryl-CoA Synthase 2 (HMGCS2) using HepaRG (AID 2283504)
# In short: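 Readout is HMGCS2 transcript by qRT-PCR, housekeeping-normalised (ACTB/GAPDH/POLR2A) and fitted bidirectionally against 0.5% DMSO. Differentiated HepaRG cells received chemicals 48 h, duplicate wells, eight half-log concentrations topping at 100 uM.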
# HGF (gene 3082) = assay: LTEA_HepaRG_HGF: Life Technologies and Expression Analysis (LTEA) Assay for Hepatocyte Growth Facto (HGF) using HepaRG (AID 2283505)
# In short: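 HGF transcript was quantified by TaqMan qRT-PCR against three housekeeping genes after 48 h treatment of HepaRG cells. Exposure ran in duplicate over eight half-log steps topping at 100 uM in 0.5% DMSO vehicle.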
# [2] = read-out: Insulin Like Growth Factor 1 (IGF1), IGF1 (gene 3479); assay: LTEA_HepaRG_IGF1: Life Technologies and Expression Analysis (LTEA) Assay for Insulin Like Growth Factor 1 (IGF1) using HepaRG (AID 2283506)
# In short: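 Endpoint: IGF1 mRNA change by qRT-PCR, housekeeping-normalized, fitted bidirectionally relative to 0.5% DMSO vehicle. Human HepaRG cells were treated 48 h in serum-free induction medium, eight half-log concentrations topping at 100 uM.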
# [3] = read-out: Intercellular Adhesion Molecule 1 (ICAM1), ICAM1 (gene 3383); assay: LTEA_HepaRG_ICAM1: Life Technologies and Expression Analysis (LTEA) Assay for Intercellular Adhesion Molecule 1 (ICAM1) using HepaRG (AID 2283507)
# In short: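 ICAM1 transcript levels measured by qRT-PCR, normalized to three housekeeping genes (ACTB, GAPDH, POLR2A), after 48 h chemical exposure of HepaRG cells. Duplicate eight-point half-log series from 100 uM in 0.5% DMSO; gain or loss fitted against vehicle.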
# [4] = read-out: Insulin-like growth factor-binding protein 1 (IGFBP1), IGFBP1 (gene 3484); assay: LTEA_HepaRG_IGFBP1: Life Technologies and Expression Analysis (LTEA) Assay for Insulin-like growth factor-binding protein 1 (IGFBP1) using HepaRG (AID 2283508)
# In short: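 Read-out is qRT-PCR transcript level normalized to three housekeeping genes, fitted in both directions against 0.5% DMSO. Differentiated HepaRG cells received eight half-log concentrations (top 100 uM) in duplicate for 48 h in serum-free induction medium.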
# [5] = read-out: Interleukin 6 (IL6), IL6 (gene 3569); assay: LTEA_HepaRG_IL6: Life Technologies and Expression Analysis (LTEA) Assay for Interleukin 6 (IL6) using HepaRG (AID 2283509)
# In short: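 qRT-PCR read-out of IL6 transcript, normalized to three housekeeping genes, after 48 h chemical exposure of HepaRG cells; 8-point half-log series, top 100 uM, 0.5% DMSO vehicle. Bidirectional curve fitting against DMSO baseline.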
# [6] = read-out: Interleukin 6 Receptor (IL6R), IL6R (gene 3570); assay: LTEA_HepaRG_IL6R: Life Technologies and Expression Analysis (LTEA) Assay for Interleukin 6 Receptor (IL6R) using HepaRG (AID 2283510);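 as to AC50: differentiated human HepaRG liver cells in serum-free induction medium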
# In short: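 In this HepaRG screen, test chemicals act on cells for 48 h at up to 100 uM (eight half-log points, duplicate wells). IL6R expression is quantified by qRT-PCR after normalization to ACTB, GAPDH and POLR2A, with DMSO as baseline.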
# [7] = read-out: Keratin 19 (KRT19), KRT19 (gene 3880); assay: LTEA_HepaRG_KRT19: Life Technologies and Expression Analysis (LTEA) Assay for Keratin 19 (KRT19) using HepaRG (AID 2283512)
# In short: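 KRT19 transcript measured by TaqMan qRT-PCR, referenced to three housekeeping genes, after HepaRG cells received test chemicals for 48 h. Eight half-log concentrations, top 100 uM, 0.5% DMSO vehicle; increases and decreases both fitted.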
# [8] = read-out: JUN Transcription Factor, JUN (gene 3725); assay: LTEA_HepaRG_JUN: Life Technologies and Expression Analysis (LTEA) Assay for JUN Transcription Factor using HepaRG (AID 2283513)
# In short: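 Gene-expression endpoint: JUN mRNA (qRT-PCR, normalized to three reference genes) in HepaRG cultures treated 48 h with chemicals, duplicate wells, 100 uM maximum with half-log dilutions; bidirectional fitting relative to 0.5% DMSO.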
# [9] = read-out: Potassium channel subfamily K member 1 (KCNK1), KCNK1 (gene 3775); assay: LTEA_HepaRG_KCNK1: Life Technologies and Expression Analysis (LTEA) Assay for Potassium channel subfamily K member 1 (KCNK1) using HepaRG (AID 2283511)
# In short: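 HepaRG, 48 h exposure, 8-pt half-log series top 100 uM, 0.5% DMSO vehicle, duplicates. Readout: KCNK1 transcript by qRT-PCR (Fluidigm array), housekeeping-normalized; bidirectional curve fit relative to DMSO baseline.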
smiles,measurement,setting,value
CCCCOC(=O)CCCCC(=O)OCCCC,outcome,[1],inactive
same,outcome,HGF (gene 3082),inactive
same,outcome,[2],inactive
same,outcome,[3],inactive
same,outcome,[4],inactive
same,outcome,[5],inactive
same,outcome,[6],inactive
same,outcome,[7],inactive
same,outcome,[8],inactive
CCCC(=O)O,outcome,[1],inactive
same,outcome,HGF (gene 3082),inactive
same,outcome,[2],inactive
same,outcome,[3],inactive
same,outcome,[4],inactive
same,outcome,[5],inactive
same,outcome,[6],inactive
same,outcome,[7],inactive
same,outcome,[8],inactive
CC1(C)C(=O)NC(=O)N1CO,outcome,[1],inactive
same,outcome,HGF (gene 3082),inactive
same,outcome,[2],inactive
same,outcome,[3],inactive
same,outcome,[4],inactive
same,outcome,[5],inactive
same,outcome,[6],inactive
same,outcome,[7],inactive
same,outcome,[8],inactive
CCCCCCC(C=O)=Cc1ccccc1,outcome,[1],inactive
same,outcome,HGF (gene 3082),inactive
same,outcome,[2],inactive
same,outcome,[3],inactive
same,outcome,[4],inactive
same,outcome,[5],inactive
same,outcome,[6],inactive
same,outcome,[7],inactive
same,outcome,[8],inactive
CCCCCCCC(=O)OC,outcome,[1],inactive
same,outcome,HGF (gene 3082),inactive
same,outcome,[2],inactive
same,outcome,[3],inactive
same,outcome,[4],inactive
same,outcome,[5],inactive
same,outcome,[6],inactive
same,outcome,[7],inactive
same,outcome,[8],inactive
Cc1occc(=O)c1O,outcome,[1],inactive
same,outcome,HGF (gene 3082),inactive
same,outcome,[2],inactive
same,outcome,[3],inactive
same,outcome,[4],inactive
same,outcome,[5],inactive
same,outcome,[6],inactive
same,outcome,[7],inactive
same,outcome,[8],inactive
COC(=O)CCC(=O)OC,outcome,[1],inactive
same,outcome,HGF (gene 3082),inactive
same,outcome,[2],inactive
same,outcome,[3],inactive
same,outcome,[4],inactive
same,outcome,[5],inactive
same,outcome,[6],inactive
same,outcome,[7],inactive
same,outcome,[8],inactive
O=[Si]=O,outcome,[1],inactive
same,outcome,HGF (gene 3082),inactive
same,outcome,[2],inactive
same,outcome,[3],inactive
same,outcome,[4],inactive
same,outcome,[5],inactive
same,outcome,[6],inactive
same,outcome,[7],inactive
same,outcome,[8],inactive
Nc1nc(Cl)nc2c1ncn2[C@H]1C[C@H](O)[C@@H](CO)O1,AC50,[1],1.49 µM (active)
same,AC50,[2],2.39 µM (active)
same,outcome,[3],inactive
same,AC50,[4],4.82 µM (active)
same,AC50,[5],16.1 µM (active)
same,AC50,[6],0.603 µM (active)
same,AC50,[9],1.36 µM (active)
same,outcome,[7],inactive
O=C1NC(=O)C(c2ccccc2)(c2ccccc2)N1,outcome,[1],inactive
same,outcome,HGF (gene 3082),inactive
same,outcome,[2],inactive
same,outcome,[3],inactive
same,outcome,[4],inactive
same,outcome,[5],inactive
same,outcome,[6],inactive
same,outcome,[7],inactive
O=C1OC(c2ccc(O)cc2)(c2ccc(O)cc2)c2ccccc21,AC50,[1],67.6 µM (active)
same,AC50,HGF (gene 3082),79.4 µM (active)
same,outcome,[2],inactive
same,outcome,[3],inactive
same,outcome,[4],inactive
same,outcome,[5],inactive
same,AC50,[6],50 µM (active)
same,outcome,[7],inactive
Cc1ccc(-c2cc(C(F)(F)F)nn2-c2ccc(S(N)(=O)=O)cc2)cc1,AC50,[1],73.7 µM (active)
same,outcome,HGF (gene 3082),inactive
same,AC50,[2],81.3 µM (active)
same,AC50,[3],50 µM (active)
same,outcome,[4],inactive
same,AC50,[5],81.4 µM (active)
same,outcome,[6],inactive
same,outcome,[7],inactive
same,AC50,[8],83.4 µM (active)
CCCCC(CC)CO (configuration not stated),outcome,[1],inactive
same,outcome,HGF (gene 3082),inactive
same,outcome,[2],inactive
same,outcome,[3],inactive
same,outcome,[4],inactive
same,outcome,[5],inactive
same,outcome,[6],inactive
same,outcome,[7],inactive
same,outcome,[8],inactive
O=C(N[C@@H](c1ccccc1)[C@@H]1CCCCN1)c1cccc(C(F)(F)F)c1Cl,AC50,[1],69.4 µM (active)
same,outcome,HGF (gene 3082),inactive
same,AC50,[2],17.9 µM (active)
same,AC50,[3],61.9 µM (active)
same,AC50,[4],25.3 µM (active)
same,AC50,[5],85 µM (active)
same,AC50,[6],50 µM (active)
same,AC50,[7],12.6 µM (active)
same,AC50,[8],65 µM (active)
Cc1ccc(C(C)(C)C)c(O)c1,outcome,[1],inactive
same,outcome,HGF (gene 3082),inactive
same,outcome,[2],inactive
same,outcome,[3],inactive
same,outcome,[4],inactive
same,outcome,[5],inactive
same,outcome,[6],inactive
same,outcome,[7],inactive
same,outcome,[8],inactive
